# Results taken from PubChem BioAssay (EPA / NIEHS).
# Active and inactive are the calls of the source. The calls were made as follows: active = hit-call score of the fitted dose curve at least 0.9, where 1 is the maximum; inactive = score below 0.9.
# What was measured:
# [1] = read-out: Cyclin D1 (CCND1), CCND1 (gene 595); assay: LTEA_HepaRG_CCND1: Life Technologies and Expression Analysis (LTEA) Assay for Cyclin D1 (CCND1) using HepaRG (AID 2283451); conditions: mRNA level, 48 h; actives raise or lower the signal;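 as to AC50: differentiated human HepaRG liver cells in serum-free induction medium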
# Procedure, shortened: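 Expression of CCND1 was quantified by qRT-PCR on Fluidigm arrays using ACTB, GAPDH and POLR2A as reference genes. HepaRG cultures, plated 48 h beforehand, were dosed for 48 h at up to 100 uM (half-log, 8 points) in 0.5% DMSO.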
# [2] = read-out: catalase (CAT), CAT (gene 847); assay: LTEA_HepaRG_CAT: Life Technologies and Expression Analysis (LTEA) Assay for catalase (CAT) using HepaRG (AID 2283452); conditions: mRNA level, 48 h; actives raise or lower the signal
# Procedure, shortened: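 Expression of CAT was quantified by TaqMan qRT-PCR with ACTB/GAPDH/POLR2A normalization after 48 h chemical exposure of HepaRG. Eight-point half-log series, top 100 uM, in 0.5% DMSO; gain or loss fitted against vehicle.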
# [3] = read-out: flavin-containing dimethylaniline monooxygenases 3 (FMO3), FMO3 (gene 2328); assay: LTEA_HepaRG_FMO3: Life Technologies and Expression Analysis (LTEA) Assay for flavin-containing dimethylaniline monooxygenases 3 (FMO3) using HepaRG (AID 2283453); conditions: mRNA level, 48 h; actives raise or lower the signal;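 as to AC50: differentiated human HepaRG liver cells in serum-free induction medium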
# Procedure, shortened: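 Differentiated HepaRG cells in serum-free induction medium, exposed 48 h in duplicate to 8 half-log concentrations up to 100 uM in 0.5% DMSO. FMO3 mRNA by qRT-PCR, normalized to ACTB, GAPDH, POLR2A; bidirectional fit vs DMSO.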
# [4] = read-out: Cytochrome P450 (CYP1A1), CYP1A1 (gene 1543); assay: LTEA_HepaRG_CYP1A1: Life Technologies and Expression Analysis (LTEA) Assay for Cytochrome P450 (CYP1A1) using HepaRG (AID 2283454); conditions: mRNA level, 48 h; actives raise or lower the signal
# Procedure, shortened: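 CYP1A1 transcript levels measured by Fluidigm qRT-PCR against three housekeeping genes, 48 h after chemical dosing of human HepaRG cells (highest concentration 100 uM, half-log steps, 0.5% DMSO vehicle). Gain or loss of signal fitted relative to DMSO.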
# [5] = read-out: CFLAR gene, CFLAR (gene 8837); assay: LTEA_HepaRG_CFLAR: Life Technologies and Expression Analysis (LTEA) Assay for CFLAR gene using HepaRG (AID 2283455); conditions: mRNA level, 48 h; actives raise or lower the signal
# Procedure, shortened: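 HepaRG, 48 h exposure, 8-pt conc-response (100 uM top, half-log), 0.5% DMSO vehicle, duplicates. CFLAR expression by qRT-PCR; ACTB/GAPDH/POLR2A normalization; gain or loss fit vs DMSO baseline.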
# [6] = read-out: Forkhead box O1 (FOXO1), FOXO1 (gene 2308); assay: LTEA_HepaRG_FOXO1: Life Technologies and Expression Analysis (LTEA) Assay for Forkhead box O1 (FOXO1) using HepaRG (AID 2283456); conditions: mRNA level, 48 h; actives raise or lower the signal
# Procedure, shortened: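 Readout is FOXO1 transcript level by multiplexed qRT-PCR against three housekeeping genes, curve-fitted in both directions relative to 0.5% DMSO vehicle. Human HepaRG cultures received chemicals for 48 h, up to 100 uM in half-log steps.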
# [7] = CEETOX_H295R_TESTO: CeeTox H295R High-throughput Steroidogenesis Assay for Testosterone (TESTO) (AID 2283457); conditions: actives raise or lower the signal
# Procedure, shortened: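 Testosterone secreted into the medium over 48 h by H295R cells (maximum passage 10) was quantified by LC-MS/MS after MTBE extraction. Fitted in both directions against DMSO, with concentrations diluted until MTT viability was ≥70%.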
# [8] = read-out: growth arrest and DNA damage 45 (GADD45A), GADD45A (gene 1647); assay: LTEA_HepaRG_GADD45A: Life Technologies and Expression Analysis (LTEA) Assay for growth arrest and DNA damage 45 (GADD45A) using HepaRG (AID 2283458); conditions: mRNA level, 48 h; actives raise or lower the signal
# Procedure, shortened: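 Differentiated HepaRG cells exposed 48 h in serum-free induction medium to 8 concentrations, top 100 uM in half-log steps, 0.5% DMSO. GADD45A mRNA quantified by qRT-PCR, normalized to ACTB, GAPDH and POLR2A; bidirectional fit versus DMSO.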
# [9] = read-out: ABC Transporter (ABCB1), ABCB1 (gene 5243); assay: LTEA_HepaRG_ABCB1: Life Technologies and Expression Analysis (LTEA) Assay for ABC Transporter (ABCB1) using HepaRG (AID 2283460); conditions: mRNA level, 48 h; actives raise or lower the signal
# Procedure, shortened: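 Expression of ABCB1 was quantified by qRT-PCR against three housekeeping genes after human HepaRG cultures received test chemicals for 48 hours. Concentrations spanned eight half-log steps topping at 100 uM in 0.5% DMSO; gain or loss of signal was fitted relative to vehicle.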
# [10] = read-out: growth arrest and DNA damage 45 (GADD45B), GADD45B (gene 4616); assay: LTEA_HepaRG_GADD45B: Life Technologies and Expression Analysis (LTEA) Assay for growth arrest and DNA damage 45 (GADD45B) using HepaRG (AID 2283461); conditions: mRNA level, 48 h; actives raise or lower the signal
# Procedure, shortened: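 Transcript level quantified by Fluidigm TaqMan qRT-PCR with three housekeeping genes for normalization, analyzed for up- or down-regulation against 0.5% DMSO. HepaRG cultures dosed 48 h at eight half-log concentrations up to 100 uM, duplicates.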
# [11] = read-out: ABC Transporter (ABCC3), ABCC3 (gene 8714); assay: LTEA_HepaRG_ABCC3: Life Technologies and Expression Analysis (LTEA) Assay for ABC Transporter (ABCC3) using HepaRG (AID 2283462); conditions: mRNA level, 48 h; actives raise or lower the signal
# Procedure, shortened: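 Transcript level by TaqMan qRT-PCR, normalised to three housekeeping genes, fitted in both directions relative to vehicle. Chemicals tested in duplicate at eight half-log concentrations up to 100 uM for 48 h on HepaRG cells (0.5% DMSO).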
# [12] = read-out: ABC Transporter (ABCB11), ABCB11 (gene 8647); assay: LTEA_HepaRG_ABCB11: Life Technologies and Expression Analysis (LTEA) Assay for ABC Transporter (ABCB11) using HepaRG (AID 2283463); conditions: mRNA level, 48 h; actives raise or lower the signal
# Procedure, shortened: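 ABCB11 transcript levels are read by Fluidigm TaqMan qRT-PCR after 48 h chemical treatment of human HepaRG cells. Concentrations span 100 uM downward in half-log steps with 0.5% DMSO; gain or loss is fitted against DMSO controls.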
# [13] = read-out: ABC Transporter (ABCC2), ABCC2 (gene 1244); assay: LTEA_HepaRG_ABCC2: Life Technologies and Expression Analysis (LTEA) Assay for ABC Transporter (ABCC2) using HepaRG (AID 2283464); conditions: mRNA level, 48 h; actives raise or lower the signal
# Procedure, shortened: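 Endpoint is ABCC2 transcript level from qRT-PCR, normalized to three housekeeping genes and fitted bidirectionally relative to DMSO. Human HepaRG cells received test chemical for 48 h at up to 100 uM (8 points, half-log steps, 0.5% DMSO), duplicate wells.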
# [14] = read-out: Broad substrate specificity ATP-binding cassette transporter ABCG2 (Homo sapiens) (UniProt Q9UNQ0); assay: LTEA_HepaRG_ABCG2: Life Technologies and Expression Analysis (LTEA) Assay for ABC Transporter (ABCG2) using HepaRG (AID 2283465); conditions: mRNA level, 48 h; actives raise or lower the signal
# Procedure, shortened: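 Read-out is ABCG2 mRNA induction or loss quantified by qRT-PCR after 48 h chemical treatment of human HepaRG cells, normalized to three housekeeping genes. Concentrations reached 100 uM top in half-log steps; fitting was bidirectional against 0.5% DMSO.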
# [15] = read-out: ATP-citrate lyase (ACLY), ACLY (gene 47); assay: LTEA_HepaRG_ACLY: Life Technologies and Expression Analysis (LTEA) Assay for ATP-citrate lyase (ACLY) using HepaRG (AID 2283466); conditions: mRNA level, 48 h; actives raise or lower the signal
# Procedure, shortened: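 HepaRG, 48 h exposure, 8-pt half-log dilutions (top 100 uM), 0.5% DMSO. Readout: ACLY mRNA, TaqMan qRT-PCR, housekeeping-normalized (ACTB/GAPDH/POLR2A). Bidirectional curve fit vs DMSO.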
# [16] = read-out: Peroxisomal acyl-coenzyme A oxidase 1 (ACOX1) gene, ACOX1 (gene 51); assay: LTEA_HepaRG_ACOX1: Life Technologies and Expression Analysis (LTEA) Assay for Peroxisomal acyl-coenzyme A oxidase 1 (ACOX1) gene using HepaRG (AID 2283467); conditions: mRNA level, 48 h; actives raise or lower the signal
# Procedure, shortened: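 Measured by qRT-PCR against three housekeeping genes: ACOX1 transcript change in human HepaRG cells after 48 h dosing. Concentrations ran up to 100 uM in half-log steps. Curves were fitted bidirectionally relative to 0.5% DMSO.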
# [17] = read-out: Alkaline Phosphatase, Placental (ALPP) gene, ALPP (gene 250); assay: LTEA_HepaRG_ALPP: Life Technologies and Expression Analysis (LTEA) Assay for Alkaline Phosphatase, Placental (ALPP) gene using HepaRG (AID 2283468); conditions: mRNA level, 48 h; actives raise or lower the signal;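 as to AC50: differentiated human HepaRG liver cells in serum-free induction medium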
# Procedure, shortened: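 ALPP transcript level, measured by qRT-PCR and normalized to three housekeeping genes (ACTB, GAPDH, POLR2A), after 48 h dosing of differentiated HepaRG in serum-free induction medium. Top concentration 100 uM with half-log dilutions (8 points, 0.5% DMSO, duplicates); bidirectional fitting relative to DMSO.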
# [18] = read-out: Bcl-2 (BAD) gene, BAD (gene 572); assay: LTEA_HepaRG_BAD: Life Technologies and Expression Analysis (LTEA) Assay for Bcl-2 (BAD) gene using HepaRG (AID 2283469); conditions: mRNA level, 48 h; actives raise or lower the signal
# Procedure, shortened: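 BAD transcript change, measured by qRT-PCR against three housekeeping genes and fitted in both directions relative to 0.5% DMSO, after 48 h chemical treatment of human HepaRG liver cells at concentrations up to 100 uM.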
# [19] = read-out: Cyclin Dependent Kinase Inhibitor 1A (CDKN1A), CDKN1A (gene 1026); assay: LTEA_HepaRG_CDKN1A: Life Technologies and Expression Analysis (LTEA) Assay for Cyclin Dependent Kinase Inhibitor 1A (CDKN1A) using HepaRG (AID 2283450); conditions: mRNA level, 48 h; actives raise or lower the signal
# Procedure, shortened: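 Expression quantified by Fluidigm qRT-PCR with ACTB, GAPDH and POLR2A normalization, fitted bidirectionally against 0.5% DMSO. Cells: HepaRG, plated 48 h then treated 48 h in serum-free induction medium, top concentration 100 uM with half-log dilutions.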
# Sequence of Broad substrate specificity ATP-binding cassette transporter ABCG2 (Homo sapiens) (Q9UNQ0 whole entry, looked up): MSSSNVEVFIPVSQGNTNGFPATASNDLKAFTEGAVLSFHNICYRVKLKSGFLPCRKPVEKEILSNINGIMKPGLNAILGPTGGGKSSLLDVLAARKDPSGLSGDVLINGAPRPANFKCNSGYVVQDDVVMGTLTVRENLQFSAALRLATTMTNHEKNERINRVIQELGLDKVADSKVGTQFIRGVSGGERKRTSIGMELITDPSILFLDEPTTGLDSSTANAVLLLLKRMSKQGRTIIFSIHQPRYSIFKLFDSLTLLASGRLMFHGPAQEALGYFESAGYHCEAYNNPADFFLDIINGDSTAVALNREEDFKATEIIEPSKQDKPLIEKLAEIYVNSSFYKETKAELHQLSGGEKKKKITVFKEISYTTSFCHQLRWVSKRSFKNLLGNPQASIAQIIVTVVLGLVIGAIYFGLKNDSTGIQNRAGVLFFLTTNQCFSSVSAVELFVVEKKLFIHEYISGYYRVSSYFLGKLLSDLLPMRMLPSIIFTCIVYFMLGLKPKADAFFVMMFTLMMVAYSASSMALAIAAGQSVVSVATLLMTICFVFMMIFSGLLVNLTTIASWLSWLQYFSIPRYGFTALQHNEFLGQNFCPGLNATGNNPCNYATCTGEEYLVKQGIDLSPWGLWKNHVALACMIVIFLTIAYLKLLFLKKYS
smiles,measurement,setting,value
CC1(C)CCC(=Cc2ccc(Cl)cc2)C1(O)Cn1cncn1 (stereo not given),outcome,[1],inactive
same,outcome,[2],inactive
same,outcome,[3],inactive
same,AC50,[4],11.2 µM (active)
same,outcome,[5],inactive
same,outcome,[6],inactive
same,outcome,[7],inactive
same,outcome,[8],inactive
same,AC50,[9],4.18 µM (active)
same,outcome,[10],inactive
same,outcome,[11],inactive
same,outcome,[12],inactive
same,outcome,[13],inactive
same,outcome,[14],inactive
same,AC50,[15],34 µM (active)
same,outcome,[16],inactive
same,outcome,[17],inactive
same,outcome,[18],inactive
N#Cc1c[nH]cc1-c1cccc2c1OC(F)(F)O2,outcome,[19],inactive
same,AC50,[1],50 µM (active)
same,AC50,[2],74.9 µM (active)
same,AC50,[3],71.8 µM (active)
same,AC50,[4],77.2 µM (active)
same,AC50,[5],14.7 µM (active)
same,outcome,[6],inactive
same,outcome,[9],inactive
same,AC50,[10],27.1 µM (active)
same,outcome,[11],inactive
same,AC50,[12],44.8 µM (active)
same,outcome,[13],inactive
same,AC50,[14],50 µM (active)
same,outcome,[15],inactive
same,outcome,[16],inactive
same,AC50,[17],10 µM (active)
same,outcome,[18],inactive
